Screening results from PubChem BioAssay.
Methyltransferases: Primary Screen for Target Class Profiling of Small Molecule Inhibitors of Methyltransferases; purified enzyme, MTase-Glo SAH luminescence; active compounds read low; calls only at 40 µM; 3.9% of 25,000 active; AID 1745853, 2022; call rule not given here
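Each enzyme was assayed with SAM and its substrate. SAH formation detected by MTase-Glo luminescence; single-point 40 uM screen[…].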
MTase-Glo counter: Counterscreen for Target Class Profiling of Small Molecule Inhibitors of Methyltransferases. shares compounds with Methyltransferases. MTase-Glo coupled enzymes, SAH conversion luminescence, no MTase. Potency, µM (top dose mostly 57.3 µM), for the others: top-dose activity change, negative = inhibition, most hits filed as inhibitors. 6% of 180 active. AID 1745851, 2022; active = well fitted inhibition curve with a large enough effect; note: potency is the fitted concentration of half-maximal effect
* marks the source's active call; other numbers are inactive results; i = inactive; ? = inconclusive; + = active, no number; [ ] = another dose, or the depositor's remark. The entries come from a sample that favours hits as a whole. % is set by controls: 0 for no effect and ±100 for the full control effect.

SMILES	Methyltransferases	others
CNc1cc(C2CC(NC(=O)COc3ccc(Cl)cc3C)C2)nc(N)n1 (stereo not drawn)	+	MTase-Glo counter=2.7µM*
COc1ccc(OC)c2c1cc1n2CC(C)(C(=O)NC2CCCCC2C)N(Cc2ccccc2)C1=O (stereo not drawn)	i
CCCn1c(=O)c2ccc(Cl)cc2n2c(SCC(=O)Nc3ccccc3OC)nnc12	i
CC(C)OCCCn1c(=O)c2ccccc2n2c(SCc3ccc(Cl)cc3)nnc12	i
COc1nc2ccc(Br)cc2cc1[C@@H](c1ccccc1)[C@@](O)(CCN(C)C)c1cccc2ccccc12	i
CC(C)c1nccn1CCCNC(=O)c1ccc(N2CCCC(CO)C2)nc1 (stereo not drawn)	+	MTase-Glo counter=1%
c1ccc(CN2CCc3c(sc4ncnc(N5CCOCC5)c34)C2)cc1	+	MTase-Glo counter=-8%
CCOC(=O)C1=C(C)NC(C)=C(C(=O)OC)C1c1cccc([N+](=O)[O-])c1 (stereo not drawn)	i
CCNc1nccc(N2CCC(CC(=O)NCC(C)C)CC2)n1	+	MTase-Glo counter=0%
CCOC(=O)c1cc2n(n1)CC(C)(C(=O)NCc1ccccc1)N(Cc1ccc(C)cc1)C2=O (stereo not drawn)	i
O=C(Cn1ccc2cc(S(=O)(=O)N3CCCCC3)ccc21)NC1CCN(Cc2ccccc2)CC1	i
CN(Cc1ccccc1)Cc1cc(C[C@@H]2C[C@H](NC(=O)C3CCC3)C2(C)C)no1	i
COc1ccc2cc3n(c2c1)CC(C)(C(=O)NC1CCCC1)N(CCc1cccs1)C3=O (stereo not drawn)	i
CCOc1ccc(N2C(=O)c3cc4sccc4n3CC2(C)C(=O)NC2CCCCCC2)cc1 (stereo not drawn)	i
CCCn1c(=O)c2ccc(C(=O)NC(C)C)cc2n2c(=O)n(CC(=O)NC3CCCC3)nc12	i
Cc1cnc(CCNC(=O)c2cccs2)n1C1CCC1	+	MTase-Glo counter=3%
COC(=O)c1cc2n(n1)CC(C)(C(=O)NC1CCCCCC1)N(c1cccc(SC)c1)C2=O (stereo not drawn)	i
CCOc1ccc(C2c3cccn3-c3sc4c(c3CN2C(=O)Nc2ccc(C)cc2)CCCC4)cc1 (stereo not drawn)	i
Cc1nn(C(=O)CCC(=O)N2CCC(Cc3nncn3CC3CC3)CC2)c2ccccc12	+	MTase-Glo counter=-1%
CC1CCC(NC(=O)C2(c3ccccc3)Cn3c(cc4sccc43)C(=O)N2Cc2ccc(F)cc2)CC1 (stereo not drawn)	i
COc1ccccc1CC(=O)N1CCCc2ncc(C(=O)Nc3cccc(Cl)c3)cc21	+	MTase-Glo counter=4%[85.7 µM]
CCC(=O)Nc1cccc(Oc2nc(Nc3ccc(N4CCN(C)CC4)cc3OC)ncc2Cl)c1	i
CC1(C(=O)NCc2ccccc2)Cn2cnc(C(=O)N3CCc4ccccc43)c2C(=O)N1C1CC1 (stereo not drawn)	i
O=C(CSc1nnc2n(Cc3ccc(F)cc3)c(=O)c3ccccc3n12)Nc1ccc(F)cc1F	i
Cc1ccc(-c2ccc(N)nc2)c2cccnc12	+	MTase-Glo counter=-6%
SMILES	Methyltransferases	others
COc1cc2ncnc(Nc3cccc(I)c3)c2cc1OC	+
COc1cccc(CN2C(=O)c3cc(-c4ccco4)nn3CC2(C)C(=O)NC2CCCCC2)c1 (stereo not drawn)	i
CSCC1OC(n2cnc3c(=O)[nH]cnc32)C(O)C1O (stereo not drawn)	i
Cc1cccc(N2C(=O)c3cc4sccc4n3CC2(C)C(=O)NC2CCCCC2)c1C (stereo not drawn)	i
Cn1c2ccc(NC(=O)c3ccccc3)cc2c(=O)n2nc(C(=O)O)cc12	i
CC1(C)CC[C@]2(C(=O)O[C@@H]3O[C@H](CO)[C@@H](O)[C@H](O)[C@H]3O)CC[C@]3(C)C(=CCC4[C@@]5(C)CC[C@H](O[C@H]6O[C@H](CO)[C@@H](O)[C@H](O[C@@H]7O[C@H](CO)[C@@H](O)[C@H](O)[C@H]7O)[C@H]6O)C(C)(C)C5CC[C@]43C)[C@@H]2C1 (stereo partly drawn)	i
CC1(C(=O)NC2CCCCCCC2)Cn2c(cc3sccc32)C(=O)N1Cc1ccccc1 (stereo not drawn)	i
COc1cccc(C(=O)NCC2CCCN(Cc3ccccn3)C2)c1OC (stereo not drawn)	i
Cc1ccccc1-c1[nH]nc2ncc(-c3c(C)noc3C)nc12	+	MTase-Glo counter=-4%[85.7 µM]
CCCN1C(=O)c2cc(C(=O)NCc3ccc(CC)cc3)nn2CC1(C)C(=O)NC1CCCC1 (stereo not drawn)	i
COc1ccccc1CNCCCCCCNCCCCCCCCNCCCCCCNCc1ccccc1OC	+
COC(=O)c1ncn2c1C(=O)N(c1ccc(C(C)C)cc1)C(C)(C(=O)NCc1ccccc1)C2 (stereo not drawn)	i
O=C(CC1CCCC1)N1CCC(Nc2cccnc2)C1 (stereo not drawn)	+	MTase-Glo counter=-6%
Cc1cc2c(cc3n2CC(C)(C(=O)NC2CCCCCCC2)N(CCc2ccccc2)C3=O)o1 (stereo not drawn)	i
CCC(C)NC(=O)c1ccc2c(=O)n(C(C)C)c3nn(Cc4ccccc4F)c(=O)n3c2c1 (stereo not drawn)	i
O=C(CCn1ccc2cc(S(=O)(=O)N3CCCC3)ccc21)NCc1ccc(Cl)cc1	i
O=C(NC1CCCC1)C1c2cccn2CC(=O)N1c1cccc(Cl)c1 (stereo not drawn)	i
CC1(C(=O)NC2CCCCCC2)Cn2c(cc3sccc32)C(=O)N1CCCN1CCCCC1 (stereo not drawn)	i
CCOCCCN1C(=O)c2ccc(-c3ccccc3)n2CC1(C)C(=O)NC1CCCCCCC1 (stereo not drawn)	i
Cc1cc2[nH]c(=O)[nH]c2cc1S(=O)(=O)Nc1cccc(Cl)c1	i
O=C(Cn1ccc2cc(S(=O)(=O)N3CCCCC3)ccc21)NCc1cccs1	i
Cc1ccc(N2C(=O)c3cc4oc(C)cc4n3CC2(C)C(=O)NC2CCCCCC2)cc1 (stereo not drawn)	i
COc1cccc(-c2cccc(C(=O)N3C[C@H](CO)C[C@H](CN(C)C)C3)c2)c1	+	MTase-Glo counter=-2%
CCC(C)NC(=O)c1ccc2c(=O)n(C)c3nnc(SCc4ccc(N5CCCC5=O)cc4)n3c2c1 (stereo not drawn)	i
Cc1ccccc1NC(=O)CSc1nnc2n(CCC(C)C)c(=O)c3ccccc3n12	i
SMILES	Methyltransferases	others
CCCn1c(=O)c2cc(F)ccc2n2c(SCC(=O)Nc3ccc(C)cc3Cl)nnc12	i
CCOC(=O)c1cc2n(n1)CC(C)(C(=O)NCc1ccc(F)cc1)N(Cc1ccc(OC)cc1)C2=O (stereo not drawn)	i
Cc1ccc(C(=O)Cn2nc3n(CC(C)C)c(=O)c4ccc(C(=O)NCC(C)C)cc4n3c2=O)c(C)c1	i
CCN1CCN(Cc2ccc(C(=O)Nc3ccc(C)c(Oc4ccc5c(c4)CC(=O)N5)c3)cc2C(F)(F)F)CC1	i
COc1ccc(OC)c2c1cc1n2CC(C)(C(=O)NC2CCCCC2)N(Cc2ccc(C)cc2)C1=O (stereo not drawn)	i
O=C(O)c1ccc(CC2CCN(Cc3ccccn3)C2)cc1 (stereo not drawn)	i
COc1ccc(OC)c(CCNC(=O)CCc2nnc3n(Cc4ccccc4)c(=O)c4ccccc4n23)c1	i
Cc1ccc(-c2nnn3c2nc(NCCc2c[nH]c4ccccc24)c2ccccc23)cc1	i
Cc1cccc(-c2n[nH]n3c2nc(=O)c2ccc(C(=O)N4CCN(c5ccccn5)CC4)cc23)c1	i
CC(=O)Nc1c2n(c3ccc(F)cc13)CC(C)(C(=O)NCCC(C)C)N(Cc1cccs1)C2=O (stereo not drawn)	i
COc1ccc(OC)c2c1cc1n2CC(C)(C(=O)NC2CCCC2)N(Cc2ccccn2)C1=O (stereo not drawn)	i
COc1cc(F)ccc1-c1cc(-c2ccc(=O)[nH]c2)c2cncn2c1	+	MTase-Glo counter=?
